An excerpt weighted towards active compounds, which were near 18% of everything screened.
TDP1 block – blocks human tyrosyl-DNA phosphodiesterase 1. Q9NUW8. recombinant TDP1, AlphaScreen DNA substrate cleavage. Potency, µM (highest dose often 130 µM), inactives show at the highest dose activity change, negative = inhibition, most hits filed as inhibitors. 0.28% of 350,000 active. AID 485290; further: potency means the concentration at half of the fitted maximal effect; on the % scale 0 is the no-effect control and ±100 the full control effect; nearly all actives have a fitted effect of over 40% in size
Target sequence (Q9NUW8 whole entry, looked up): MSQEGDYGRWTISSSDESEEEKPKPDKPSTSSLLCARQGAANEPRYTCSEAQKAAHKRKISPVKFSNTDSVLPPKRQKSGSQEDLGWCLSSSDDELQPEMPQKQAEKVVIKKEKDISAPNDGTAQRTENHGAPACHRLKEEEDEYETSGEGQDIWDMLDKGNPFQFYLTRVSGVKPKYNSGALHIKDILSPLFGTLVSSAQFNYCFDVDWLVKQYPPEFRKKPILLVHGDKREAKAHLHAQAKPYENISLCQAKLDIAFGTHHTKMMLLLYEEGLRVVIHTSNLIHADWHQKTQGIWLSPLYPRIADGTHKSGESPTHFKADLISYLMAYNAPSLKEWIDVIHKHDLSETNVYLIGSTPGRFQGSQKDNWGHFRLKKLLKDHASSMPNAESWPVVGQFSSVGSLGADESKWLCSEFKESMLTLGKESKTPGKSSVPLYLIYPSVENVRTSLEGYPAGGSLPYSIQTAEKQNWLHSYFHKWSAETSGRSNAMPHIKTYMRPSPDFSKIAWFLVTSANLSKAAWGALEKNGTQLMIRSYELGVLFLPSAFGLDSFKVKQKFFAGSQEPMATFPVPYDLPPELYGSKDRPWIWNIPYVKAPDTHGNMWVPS
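AlphaScreen read-out: signal falls as enzyme removes the 3' tyrosine-FITC from a 5'-biotinylated DNA oligo (15 nM, 5 min, RT). Enzyme was E. coli-made recombinant Tdp1 at 1 nM, exposed to compound for 15 min beforehand; beads 10 ug/ml, 10 min.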
TGFb SMAD3 inh – TGF-b pathway inhibition. HepG2 CAGA-GFP TGF-b/SMAD3 reporter, GFP fluorescence, 18 h; TGF-beta stimulated, 500 pg/mL final. Potency, µM (top dose mostly 46.1 µM), inactives show top-dose activity, negative = inhibition, usual class: inhibitors. 1.2% of 410,000 active; further: potency means the concentration at half of the fitted maximal effect; on the % scale 0 is the no-effect control and ±100 the full control effect; nearly all actives have a fitted effect of over 65% in size
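First, reporter cells (HEPG2 CAGA-GFP) rested 2 h at 37 degrees C. Next, compounds were pinned in and TGF-beta added to 500 pg/mL final. After 18 h, GFP was imaged per cell and summed per well.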
HepG2 viability – counter-screen for TGF-b inhibitors: cytotoxicity in HepG2 cells | HepG2 CAGA-GFP viability, ATP luminescence, 18 h | Potency, µM (top dose mostly 46.1 µM), inactives show at the highest dose activity change, negative = cytotoxicity, actives largely listed as cytotoxic | 0.76% of 410,000 active; further: potency means the concentration at half of the fitted maximal effect
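HepG2 CAGA-GFP cells (1000/well, DMEM with 1% FBS) received compound, then TGF-beta at 500 pg/mL final, and were incubated 18 hours at 37 degrees C. Viability was read by CellTiter-Glo luminescence. Media-only wells were set as complete cell-killing and DMSO as no toxicity.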
TDP1 cell CPT – growth inhibition of DT40 Tdp1-/-;hTDP1 cells with camptothecin (screen for TDP1 inhibitors); chicken DT40 Tdp1-/-;hTDP1 cells + 20 nM CPT, ATP luminescence, 48 h; Potency, µM (series often up to 46.2 µM), inactives show at the highest dose activity change, negative = growth inhibition, usual class: inhibitors; 12% of 420,000 active; further: potency means the concentration at half of the fitted maximal effect; on the % scale 0 is the no-effect control and ±100 the full control effect; nearly all actives have a fitted effect of over 55% in size
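Cell growth measured by CellTiter-Glo luminescence after a minimum 48 h, 37 C compound exposure with 20 nM CPT in Tdp1-knockout DT40 cells stably expressing hTDP1, seeded 400/well; qHTS titration format.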
IL-1B inflam inh – blocks inflammasome-driven IL-1 beta release; THP-1 LPS/ATP IL-1B secretion, AlphaLISA, 16 h; active compounds read low; activity change, % at 57.5 µM; 4.7% of 360,000 active; in the data active means activity change below about -50%; inconclusive means mostly about -30% to -49%; further: on the % scale 0 is the no-effect control and ±100 the full control effect
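THP-1 cells pretreated 1 hr with compounds (up to 57.5 uM final), then stimulated with LPS (250 ng/mL final) plus ATP (1.25 mM final); secreted IL-1B measured by AlphaLISA after 16 hr, decreased signal indicating inhibition.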
TDP1 cell noCPT – qHTS for Inhibitors of human tyrosyl-DNA phosphodiesterase 1 (TDP1): qHTS in cells in absence of CPT. Potency, µM (highest dose often 46.2 µM), inactives show at the highest dose activity change, negative = growth inhibition, actives largely listed as inhibitors. AID 686978, 2013. 15% of 420,000 active. DT40 Tdp1-/- hTDP1 cells, no CPT, ATP luminescence, 48 h; further: potency means the concentration at half of the fitted maximal effect; on the % scale 0 is the no-effect control and ±100 the full control effect; nearly all actives have a fitted effect of over 55% in size
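Luminescent ATP content (CellTiter-Glo) served as the growth readout. Knockout chicken DT40 cells expressing human TDP1 were exposed to compounds without camptothecin for a minimum 48 hr at 37 °C.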
Starred values were filed as active, the others as inactive; ? = inconclusive; nt = not tested or not shown. Unless noted, the call rests on the fitted dose curve; in most records, active means well fitted curve in the direction sought with a large enough effect; inconclusive means small, poorly fitted or top-dose-only effect, or another doubt; inactive means no such curve, though single readings can be large; an effect the other way counts as inactive or inconclusive.

SMILES	TDP1 block	TGFb SMAD3 inh	HepG2 viability	TDP1 cell CPT	IL-1B inflam inh	TDP1 cell noCPT
Cc1ccc(-c2nc(CS(=O)CC(=O)NCc3ccc4c(c3)OCO4)c(C)o2)cc1 (centres undefined)	nt	?	-52%	?	-12	16µM*
CCCn1c(CN(C)Cc2ccccc2)nc2c1c(=O)n(C)c(=O)n2C	3%	0%	-12%	9.2µM*	-23	10µM*
Cc1cc(=O)c2c([nH]1)c(C)cc1[nH]c(C)c(C)c12	14%	36%	-1%	?	15	?
CCOc1ncccc1C(=O)OCC(=O)NCc1ccccc1	1%	1%	-4%	5%	9	13%
CCOC(=O)c1c(S(=O)(=O)N2CCC(C(=O)Nc3ccc(F)cc3F)CC2)c(C)n(C)c1C	6%	-9%	-8%	-17%	nt	-3%
O=C(Nc1ccc2nc3n(c(=O)c2c1)CCCCC3)C(=O)Nc1ccccc1F	3%	-3%	-42%	?	nt	?
Cc1ccc(C2=Nc3ccccc3N=C(C(Cl)Cl)C2)cc1	9%	-22%	-62%	18µM*	-26	16µM*
Cc1oc(C(C)(C)C)cc1C(=O)N1CCN(C(c2ccccc2)c2ccccc2)CC1	9%	?	-1%	?	-68*	?
Cc1cccc(-c2nnn3c2nc(NCCc2ccc(S(N)(=O)=O)cc2)c2cc(Cl)ccc23)c1	4%	?	-25%	9.2µM*	nt	5.8µM*
CCCc1nc(SC)ncc1C(=O)N1CCN(c2ccc(Cl)cc2)CC1	1%	?	-2%	?	nt	23µM*
N#Cc1ccc(OCC(=O)N2CCCC2=O)cc1	2%	-3%	0%	3%	-10	-7%
COc1ccc(OC)c(S(=O)(=O)N2CC=C(c3c(C)n(CC(=O)N4CCCC4)c4ccccc34)CC2)c1	6%	?	-65%	16µM*	nt	18µM*
COc1cc(NC(=O)CN2CCCCC2)c(C)cc1[N+](=O)[O-]	-5%	?	7%	9%	6	3%
Cc1cc(C(=O)N2CCC2(C)C(=O)Nc2cc(C(C)(C)C)nn2C)nn1C (centres undefined)	nt	-1%	9%	0%	-6	-1%
Cc1ccc(NS(=O)(=O)c2ccc3c(c2)CCN(C(=O)C(F)(F)F)C3)cc1C	0%	nt	nt	nt	nt	nt
COc1cccc(NC(=O)CSc2ccc(-c3sc(C)nc3C)nn2)c1	2%	-6%	-9%	15µM*	-20	15µM*
CC(C)Oc1nc(-c2ccccc2Cl)nc2ccccc12	-6%	?	-65%	?	32	15µM*
CN(C)c1ccc(C2CC(c3cccc(NS(C)(=O)=O)c3)=NN2C(=O)c2ccccc2)cc1 (centres undefined)	8%	1%	-24%	-26%	-58*	?
CC1=CC(=O)CC(C)(C)C1(O)/C=C/C(C)=C\C(=O)O (centres undefined)	7%	nt	nt	-5%	nt	-10%
Cc1cccc2sc(N(Cc3cccnc3)C(=O)CCS(=O)(=O)c3ccccc3)nc12	3%	11µM*	20µM*	2.9µM*	nt	3.3µM*
Cc1ccc(S(=O)(=O)c2nnn3c2nc(N2CCOCC2)c2sccc23)cc1C	-3%	16%	-1%	?	nt	?
CN1C(=O)N(C)C2(c3ccccc3)N(C(C)(C)C)C(=O)NC12c1ccccc1 (centres undefined)	8%	-22%	-21%	-4%	76	-30%
